The record followed here is publication PMC7819943, “Rice protein-binding microarrays: a tool to detect cis-acting elements near promoter regions in rice”.

The full ranking holds about 39,000 sequences; the median of “fluorescence intensity (a.u.)” is about 4,300, and the highest 2% start at about 39,000. For the sample, the highest values were picked, then their nearest neighbours and some sequences at random.

The target in the test is T1, OsSMF1 (Oryza sativa, UniProt Q6ZLB0 1-436).
T1 sequence: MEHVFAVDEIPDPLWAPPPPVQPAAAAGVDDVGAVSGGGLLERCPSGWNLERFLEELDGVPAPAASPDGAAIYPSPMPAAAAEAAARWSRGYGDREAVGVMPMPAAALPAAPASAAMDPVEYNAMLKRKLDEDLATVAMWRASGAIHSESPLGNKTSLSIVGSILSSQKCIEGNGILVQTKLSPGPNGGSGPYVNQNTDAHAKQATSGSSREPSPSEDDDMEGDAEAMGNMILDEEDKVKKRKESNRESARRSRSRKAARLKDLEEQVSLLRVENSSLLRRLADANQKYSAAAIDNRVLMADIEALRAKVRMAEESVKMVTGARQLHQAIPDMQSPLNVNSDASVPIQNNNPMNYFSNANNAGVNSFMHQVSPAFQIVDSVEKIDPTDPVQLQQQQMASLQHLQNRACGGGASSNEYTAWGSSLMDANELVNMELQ
The test can be described thus: protein-binding microarray (RPBM); PBS, 2% BSA, 51.3 ng/ul salmon testes DNA, 50 uM zinc acetate, 200 nM TF, 25 C, 1 h; high values mean tight binding. The conditions noted are these: protein: recombinant; tags: N-terminal polyhistidine and DsRed monomer fusion (pET32a); chain copies: 2; label: CyDye5-dUTP incorporated in the synthesized complementary strand; 3' TTTTT single-stranded linker to array surface; dsDNA, one strand shown. The method, boiled down: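 Polyhistidine-tagged DsRed fusions of transcription factors, joined at the N-terminus, were expressed in E. coli BL21-CodonPlus and isolated on Ni–NTA. They were incubated at 200 nM for 1 h at 25 °C on a custom Agilent array, double-stranded and BSA-blocked, in PBS with 2% BSA, salmon testes DNA and 50 µM zinc acetate. The binding signal is per-feature fluorescence intensity (arbitrary units) read on an Axon 4000B scanner after washing.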
Consider “CGTACAACGGGTGTGTGTTTGGAGCCTGTAGCATGTGGTGCGGAGTCACCTAGTGCAG”, for which the binding signal was 4250 fluorescence intensity (a.u.).
Take “GGTTCCATGCCTCGCCGTTTATCTATCTAATTTACTAGCACGGAGTCACCTAGTGCAG”: the binding signal was 3170 fluorescence intensity (a.u.).
Regarding “GGGGATGGGGATTCGATGTGTCTATGCGTGGGCCCTGGTTCGGAGTCACCTAGTGCAG”, the binding signal is 3860 fluorescence intensity (a.u.).
For “TGCGTGTTTGATGATATACACGTGCGTATATGTCTACCGTCGGAGTCACCTAGTGCAG”, the binding signal was 3880 fluorescence intensity (a.u.).
Consider “GTGAGAACTGAGAGGAGCGTCGGAAGAAGACCGGAAGAAGCGGAGTCACCTAGTGCAG”, for which the binding signal is 4580 fluorescence intensity (a.u.).
Consider “TGGCACATTCTCATCGTATTTTCTTGTTGCTCTATGTATGCGGAGTCACCTAGTGCAG”, for which the binding signal was 3180 fluorescence intensity (a.u.).
In the case of “GATCGAGCGGCAGGCCAGCAGTAACCTGGCCGAGAAGTTGCGGAGTCACCTAGTGCAG”, the binding signal was 64500 fluorescence intensity (a.u.).
Turning to “AATGGACCACCGTTAGTCCACCAGTCAGCCAACCAATGGCCGGAGTCACCTAGTGCAG”, the binding signal was 3360 fluorescence intensity (a.u.).
For “AGCTAGCTAGCTAACTAGTAAGGAGGTACACGTAGGTAGCCGGAGTCACCTAGTGCAG”, the binding signal was 6960 fluorescence intensity (a.u.).
Turning to “AAAGGCACAGCAGGATGAAGATCTTGAAATGTTTCTTTGGCGGAGTCACCTAGTGCAG”, the binding signal was 6510 fluorescence intensity (a.u.).
Turning to “TCCTCCCACGCTTCTTCTTCTTCTTCTTCTTCCCTTTCCCCGGAGTCACCTAGTGCAG”, the binding signal is 9800 fluorescence intensity (a.u.).
Consider “CCCACCATTGCCGCCGTGTCCGGCAACCTAACGAACCTCGCGGAGTCACCTAGTGCAG”, for which the binding signal is 4100 fluorescence intensity (a.u.).
Consider “GAATTTACTTTAGCGGAGATTGAGCACTTTGTGGACCCAGCGGAGTCACCTAGTGCAG”, for which the binding signal is 52400 fluorescence intensity (a.u.).
“GCAAAAGCATCTTGGAGGAGATACAGTCAGCTGGCAATCCCGGAGTCACCTAGTGCAG”: the binding signal is 4160 fluorescence intensity (a.u.).
As for “AGCTGGTGATGAGCAGCGTCACCAATTCTTCCTGGACGCCCGGAGTCACCTAGTGCAG”, the binding signal is 4190 fluorescence intensity (a.u.).
As to “GATTTGCTTACATGAATAAGGTTGATTTGCATCGGCAAGACGGAGTCACCTAGTGCAG”, the binding signal was 4000 fluorescence intensity (a.u.).
Consider “ACCAGCCACGTAGGCGCCACGTCAGCTAAAACCGCCTTCACGGAGTCACCTAGTGCAG”, for which the binding signal is 19900 fluorescence intensity (a.u.).
For “CATCAGATGCGCCCATCGCTTGAAGGAGAGACGCCGAGACCGGAGTCACCTAGTGCAG”, the binding signal is 27300 fluorescence intensity (a.u.).
For the sequence “CCAAACTAAGAGTGTTCAAGGGGAGGGGAAAAGAGAAGATCGGAGTCACCTAGTGCAG”, the binding signal is 3660 fluorescence intensity (a.u.).
Take “GACGTTAGTGATCAGCTGGGTTAATTAATTACGTGGCTAACGGAGTCACCTAGTGCAG”: the binding signal was 7210 fluorescence intensity (a.u.).
The same measure for “GGGTGAAGCGTCGCGCGGCGCGCCGTGGCGTGGCGTGGCGCGGAGTCACCTAGTGCAG”: 6090 fluorescence intensity (a.u.).
For the sequence “GCCATCCTCACGCACACGCCACGTGCTCGACGAAATGCCGCGGAGTCACCTAGTGCAG”, the binding signal was 4190 fluorescence intensity (a.u.).
Turning to “CCTTAAATTTTCCTAAATCCTTACCTACCGTCATTCTCTCCGGAGTCACCTAGTGCAG”, the binding signal is 47400 fluorescence intensity (a.u.).
With “ATCGAATTGTCACGTAAGCGCCACGTCAATGCTACGTCAGCGGAGTCACCTAGTGCAG”, the binding signal was 26100 fluorescence intensity (a.u.).
With “GGGGAAGGAGAAGAGGAAGGAGAGGGGAGGAGGAGGAGGGCGGAGTCACCTAGTGCAG”, the binding signal is 3770 fluorescence intensity (a.u.).
The same measure for “ATCCATTGCTGCTTTCAGCTGAGTCACCAACTCCTATCCACGGAGTCACCTAGTGCAG”: 14100 fluorescence intensity (a.u.); for “AATTACCACCCTAACTCAATTAGAAGCGGTTTTCAGCCTACGGAGTCACCTAGTGCAG”: 52400 fluorescence intensity (a.u.); for “ACAGTAGCACCGGAAAGCTGCATGTGAAGTCTAGTCAACGCGGAGTCACCTAGTGCAG”: 4250 fluorescence intensity (a.u.).
On to “CGAGAGGTACCGCGCGCTGCCGGCGGAGAAGCGGGCGAGGCGGAGTCACCTAGTGCAG”, for which the binding signal was 41500 fluorescence intensity (a.u.).
“GATCCAACACGTGTCCCCTACCCACGACACGTGGCAACCCCGGAGTCACCTAGTGCAG”: the binding signal was 36500 fluorescence intensity (a.u.).
As for “CCCTTGTCCATCCGCCAACGCCACGTCACCTCCTCCGCTACGGAGTCACCTAGTGCAG”, the binding signal was 52100 fluorescence intensity (a.u.).
Take “GAGGGGATGACGGTGGTCTCGGCAGCGGATGACGGCGGCGCGGAGTCACCTAGTGCAG”: the binding signal was 4490 fluorescence intensity (a.u.).
“CCGTCTCCACGCACTCGAACGTCACCGACGACCCCGGCAGCGGAGTCACCTAGTGCAG”: the binding signal is 5490 fluorescence intensity (a.u.).
For the sequence “CGGAAAAGAAAGCCATGGAAGAAATGACGCAAGCAGCGGACGGAGTCACCTAGTGCAG”, the binding signal is 4230 fluorescence intensity (a.u.).
Consider “CACTTGATGAGCTCCTCTCCATGTCCTCAAACGTACTGAACGGAGTCACCTAGTGCAG”, for which the binding signal is 25100 fluorescence intensity (a.u.).
Regarding “CTAGCTTTGAGGTGGAGGTGGTGGTGGAGGAGGAGGAGGACGGAGTCACCTAGTGCAG”, the binding signal was 3340 fluorescence intensity (a.u.).
The same measure for “GCTTGCTGCTGCTGCTGCTGATAGTTTAGCTTGAGAGAGCCGGAGTCACCTAGTGCAG”: 22700 fluorescence intensity (a.u.); for “TCGTGGGAATGGCTGAGGATTAGGGCGCCACGTCATCGTTCGGAGTCACCTAGTGCAG”: 45600 fluorescence intensity (a.u.).
For “GAGATGGGAGGAGAGCTAGCTAGCCGCCGAGGCTGAGCTCCGGAGTCACCTAGTGCAG”, the binding signal was 40600 fluorescence intensity (a.u.).
The result for “TTTGTCTATAAATTTAGTCAAACTTGAAACAATTTGATTTCGGAGTCACCTAGTGCAG” reads 14600 fluorescence intensity (a.u.); that for “GGCAGCCATTCCCACCGCGCCACACGCGCCACACGCCCCGCGGAGTCACCTAGTGCAG”, 3240 fluorescence intensity (a.u.); that for “AGCCTAGGAGGAGATGTGACCTCACAGTCAGGTGTCATCGCGGAGTCACCTAGTGCAG”, 3660 fluorescence intensity (a.u.).
The result for “ACGGCGACAGCGTGGAGCTCCACGACGGCAGCGACGTCGGCGGAGTCACCTAGTGCAG” reads 3590 fluorescence intensity (a.u.); that for “AGTGGTGGAGAAGGAGAGGAGAGGCAGAGAGAATGAGGAGCGGAGTCACCTAGTGCAG”, 3240 fluorescence intensity (a.u.); that for “ACTTTTCCGTCACATCGTTTTAATTTCTTTAAACTTTTAACGGAGTCACCTAGTGCAG”, 4680 fluorescence intensity (a.u.).
The same measure for “CCAGGCACCGACCTGTAGTTGCATCAGCAAACCATGGCTGCGGAGTCACCTAGTGCAG”: 4690 fluorescence intensity (a.u.).
Regarding “ACCTGTTGTACTTAGTTACGGCGACACGTTTGCATCAGGCCGGAGTCACCTAGTGCAG”, the binding signal was 6860 fluorescence intensity (a.u.).
As for “TTGTAAGCTCAGCCTAGATAGAGTGAAGATATTTTATTGGCGGAGTCACCTAGTGCAG”, the binding signal is 49700 fluorescence intensity (a.u.).
With “CTCACTGACGTAGGTTTATTGTACCTATTCTAATTAAGGCCGGAGTCACCTAGTGCAG”, the binding signal is 39400 fluorescence intensity (a.u.).
Take “ATTATTAAAATATATAAATATTGAATTTAATAAAATAATTCGGAGTCACCTAGTGCAG”: the binding signal was 26400 fluorescence intensity (a.u.).
Take “CGTCCGGCGTCGGCGTGGACGGGTCGGCGCGGCGCCCCACCGGAGTCACCTAGTGCAG”: the binding signal was 3650 fluorescence intensity (a.u.).
The same measure for “AGTCTCAGATCTACTTGCGGCGGCGAAGGCTCGGGAGGGGCGGAGTCACCTAGTGCAG”: 3530 fluorescence intensity (a.u.); for “AAAGGCCACGCCTTTGCCTCGTCAGTTATCTCTTCGTTTCCGGAGTCACCTAGTGCAG”: 5220 fluorescence intensity (a.u.).
The result for “CCAACCAACATCCCACATCGAACCATGCATTATTTATGAACGGAGTCACCTAGTGCAG” reads 17300 fluorescence intensity (a.u.).
